Experimental data published in PubChem BioAssay (NCI).
Values joined by “and” are separate entries in the source; they are usually repeats but may differ in a detail not shown here. Equal entries are not always repeated. Compounds without any hit were thinned out: in the full panel of roughly 83,000, 20% have a hit.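 Cells were grown in 96-well plates and exposed to the test compound at a single concentration for 48 hours; results are reported as percent growth, with values below 10 considered active.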 The source holds several records for some structures; these can differ, active in one and inactive in another. Active and inactive are the calls of the source.

Experiments:
Assay in all cases: NCI-60 one-dose screen, 48 h (100 = growth as untreated, 0 = no growth, -100 = all killed)
NCI-H23 lung = test system: NCI-H23 lung
NCI-H226 lung = test system: NCI-H226 lung
NCI-H322M lung = settings: 10 µM
HOP-62 NSCLC = test system: HOP-62 NSCLC
NCI-H460 lung = test system: NCI-H460 lung
HOP-92 NSCLC = test system: HOP-92 NSCLC
NCI-H522 lung = settings: 10 µM unless noted
A549/ATCC NSCLC = test system: A549/ATCC NSCLC
786-0 renal = test system: 786-0 renal
COLO 205 colon = test system: COLO 205 colon

SMILES	growth (NCI-H23 lung; 10 µM)	growth (NCI-H226 lung; 10 µM)	growth (NCI-H322M lung)	growth (HOP-62 NSCLC; 10 µM)	growth (NCI-H460 lung; 10 µM)	growth (HOP-92 NSCLC; 10 µM)	growth (NCI-H522 lung)	growth (A549/ATCC NSCLC; 10 µM)	growth (786-0 renal; 10 µM)	growth (COLO 205 colon; 10 µM)	growth (NCI-H23 lung; 100 µM)	growth (NCI-H226 lung; 100 µM)	growth (HOP-62 NSCLC; 100 µM)	growth (NCI-H460 lung; 100 µM)	growth (HOP-92 NSCLC; 100 µM)	growth (A549/ATCC NSCLC; 100 µM)	growth (786-0 renal; 100 µM)	growth (COLO 205 colon; 100 µM)
O=C1C=CC(=CC=C2C=CN(CCCCCCCCCCCO)C=C2)C=C1	20% (inactive)	59.6% (inactive)	92.4% (inactive)	44.5% (inactive)	17.5% (inactive)	24% (inactive)	18.2% (inactive)	46.3% (inactive)	67.2% (inactive)	-42.6% (active)	–	–	–	–	–	–	–	–
CC1=CC(C)=Nc2ccc(Cl)cc2N1	94.1% (inactive)	97.6% (inactive)	102% (inactive)	105% (inactive)	101% (inactive)	96.9% (inactive)	103% (inactive)	114% (inactive)	106% (inactive)	106% (inactive)	–	–	–	–	–	–	–	–
COc1cccc2c1C(=O)c1c(O)c3c(c(O)c1C2=O)C[C@@](O)(C(C)=O)C[C@@H]3OC1CC(N)C(O)C(C)O1 (some centres not stated)	-40.5% (active)	-6.94% (active)	3.64% (active)	-26.1% (active)	-25.3% (active)	-25.2% (active)	-52% (active)	-29.9% (active)	-18.5% (active)	-54.3% (active)	–	–	–	–	–	–	–	–
CCCCCCCCCCSC(=N)N	87.4% (inactive)	99.7% (inactive)	88.7% (inactive)	68% (inactive)	23.8% (inactive)	21.6% (inactive)	45.6% (inactive)	77% (inactive)	51% (inactive)	-84% (active)	–	–	–	–	–	–	–	–
COC1OCC(O)C(O)C1O (configuration not stated)	98.3% (inactive)	108% (inactive)	99.8% (inactive)	102% (inactive)	104% (inactive)	103% (inactive)	97.5% (inactive)	101% (inactive)	101% (inactive)	107% (inactive)	–	–	–	–	–	–	–	–
COc1c(O)cc2oc3cc(O)c(CC=C(C)C)c(O)c3c(=O)c2c1CC=C(C)C	54.6% (inactive)	72.9% (inactive)	–	75.7% (inactive)	28.4% (inactive)	77% (inactive)	60.4% (inactive)	54.3% (inactive)	78.4% (inactive)	95.2% (inactive)	–	–	–	–	–	–	–	–
CC[N+](CC)=c1ccc2nc3c(cc(N)c4ccccc43)oc-2c1	-41.8% (active)	-48% (active)	–	-69% (active)	-57.4% (active)	-60.3% (active)	-48.4% (active)	-19.4% (active)	-79% (active)	-44.4% (active)	–	–	–	–	–	–	–	–
NC(=O)SCC(=O)NNc1ccccc1	112% (inactive)	93.1% (inactive)	–	93.8% (inactive)	98.8% (inactive)	92.2% (inactive)	85.2% (inactive)	85.3% (inactive)	108% (inactive)	100% (inactive)	–	–	–	–	–	–	–	–
Clc1ccc(/C=C/c2ccccn2)c(Cl)c1	93.7% (inactive)	97.1% (inactive)	85.5% (inactive)	96.2% (inactive)	95.2% (inactive)	84% (inactive)	81.2% (inactive)	90% (inactive)	105% (inactive)	94.7% (inactive)	–	–	–	–	–	–	–	–
Cc1cc(NS(=O)(=O)c2ccc(N=Nc3cc(N=Nc4ccc(S(=O)(=O)Nc5cc(C)nc(C)n5)cc4)c4c(NC(=O)C(Cl)Cl)cccc4c3OC(=O)C(Cl)Cl)cc2)nc(C)n1 (tested in a mixture with another compound)	107% (inactive)	94.6% (inactive) and 96.1% (inactive)	94.9% (inactive) and 87.3% (inactive)	102% (inactive) and 103% (inactive)	109% (inactive) and 103% (inactive)	99% (inactive) and 120% (inactive)	86.1% (inactive) and 3.96% (active)	98.9% (inactive) and 95.2% (inactive)	111% (inactive) and 115% (inactive)	109% (inactive) and 113% (inactive)	–	–	–	–	–	–	–	–
Nc1nc(=S)c2ncn(C3OC(CO)C(O)C3O)c2[nH]1 (configuration not stated)	102% (inactive) and 25.8% (inactive)	113% (inactive) and 35.5% (inactive)	–	106% (inactive) and 35.4% (inactive)	120% (inactive) and 9.3% (active)	29.5% (inactive)	96.7% (inactive) and -12% (active)	92.9% (inactive) and 27.9% (inactive)	103% (inactive) and 22.2% (inactive)	155% (inactive) and 12.4% (inactive)	–	–	–	–	–	–	–	–
Clc1cc(Cl)c(Cl)nn1	105% (inactive)	99.8% (inactive)	109% (inactive)	94.2% (inactive)	99% (inactive)	91.9% (inactive)	80.7% (inactive)	57.9% (inactive)	99.4% (inactive)	120% (inactive)	–	–	–	–	–	–	–	–
OC(CN1CCCC2CCCCC21)c1cc2ccccc2c2ccccc12 (configuration not stated)	12.6% (inactive)	39.3% (inactive)	49.4% (inactive)	11.2% (inactive)	7.08% (active)	25.1% (inactive)	80.1% (inactive)	51.5% (inactive)	-11.6% (active)	-73.2% (active)	–	–	–	–	–	–	–	–
O=C(C(=Cc1ccccc1)C(=O)c1ccccc1)c1ccccc1	66.7% (inactive) and 95.2% (inactive)	68.4% (inactive) and 97.7% (inactive)	89.6% (inactive) and 110% (inactive)	102% (inactive)	33.3% (inactive) and 96.3% (inactive)	65.7% (inactive) and 84.3% (inactive)	75.2% (inactive) and 68.9% (inactive)	81.6% (inactive) and 83.1% (inactive)	73.5% (inactive) and 97.3% (inactive)	124% (inactive)	–	–	–	–	–	–	–	–
CC(=O)Nc1cc(C)ccc1C	95.1% (inactive)	98.7% (inactive)	96% (inactive)	107% (inactive)	106% (inactive)	106% (inactive)	96.1% (inactive)	100% (inactive)	106% (inactive)	102% (inactive)	–	–	–	–	–	–	–	–
CC(C)(C)CC(C)(C)c1ccc(OCCO)cc1	106% (inactive)	105% (inactive)	115% (inactive)	110% (inactive)	117% (inactive)	–	–	96.4% (inactive)	109% (inactive)	110% (inactive)	–	–	–	–	–	–	–	–
O=C(/C=C/c1cccnc1)c1ccccc1	96.6% (inactive)	96.6% (inactive)	113% (inactive)	108% (inactive)	87.6% (inactive)	84% (inactive)	-44.2% (active)	99.3% (inactive)	93.7% (inactive)	101% (inactive)	–	–	–	–	–	–	–	–
CCCCCCCCCCCC[N+](C)(C)Cc1ccccc1	23.8% (inactive)	55% (inactive)	87.7% (inactive)	28% (inactive)	71.9% (inactive)	–	-4.63% (active)	70.9% (inactive)	28.1% (inactive)	15.7% (inactive)	–	–	–	–	–	–	–	–
N=S(c1ccccc1[N+](=O)[O-])c1ccccc1[N+](=O)[O-]	83.9% (inactive)	52.7% (inactive)	–	124% (inactive)	104% (inactive)	-1.88% (active)	-77.5% (active)	90.3% (inactive)	39.7% (inactive)	2.39% (active)	–	–	–	–	–	–	–	–
O=c1ccn(C2CC(O)C(COC(c3ccccc3)(c3ccccc3)c3ccccc3)O2)c(=O)[nH]1 (configuration not stated)	101% (inactive)	91.7% (inactive)	–	89.2% (inactive)	91.2% (inactive)	87.8% (inactive)	53.6% [100 µM] (inactive)	74.8% (inactive)	82% (inactive)	114% (inactive)	69.2% (inactive)	36.2% (inactive)	72% (inactive)	39.4% (inactive)	25.4% (inactive)	44% (inactive)	65.5% (inactive)	59.4% (inactive)
COC(=O)C1=COC(C)C2C[n+]3ccc4c([nH]c5ccccc54)c3CC12 (configuration not stated)	103% (inactive) and 88.6% (inactive)	87.1% (inactive) and 71.2% (inactive)	–	94.7% (inactive) and 88.3% (inactive)	113% (inactive) and 95.1% (inactive)	92.2% (inactive) and 75.9% (inactive)	99.2% (inactive) and 76.1% (inactive)	103% (inactive) and 76.7% (inactive)	102% (inactive) and 107% (inactive)	106% (inactive) and 99.7% (inactive)	–	–	–	–	–	–	–	–
Nc1ccc2cc3ccc(N)cc3nc2c1	101% (inactive) and 3.42% (active)	87% (inactive) and -2.76% (active)	–	6.72% (active)	102% (inactive) and 0.17% (active)	96.7% (inactive) and -1.28% (active)	-50.9% (active)	84.3% (inactive) and 2.08% (active)	113% (inactive) and 43.8% (inactive)	109% (inactive) and -39.2% (active)	–	–	–	–	–	–	–	–
